Most compounds without a hit are left out; they make up all but 1.6% or so of the library.
KCNQ2 enhance – potentiators of rat KCNQ2 potassium channel; actives 0.54% (n = 310,000); AID 2239, 2010; B-score at 10 µM; Potassium voltage-gated channel subfamily KQT member 2 (Rattus norvegicus), O88943; CHO-K1 KCNQ2, FluxOR thallium flux fluorescence; active compounds read high;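 active = fluorescence ratio B-score at least 3 SD of library B-scores, with initial fluorescence B-score within 3 of them, cut at about 5.3 in these data; same plate scores as AID 2156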;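 note: B-score of peak minus minimum over baseline fluorescence ratio after K+ and Tl+ stimulus; positive B-score means potentiation of KCNQ2 with more thallium influx and brighter signal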
Target sequence (O88943 whole entry, looked up): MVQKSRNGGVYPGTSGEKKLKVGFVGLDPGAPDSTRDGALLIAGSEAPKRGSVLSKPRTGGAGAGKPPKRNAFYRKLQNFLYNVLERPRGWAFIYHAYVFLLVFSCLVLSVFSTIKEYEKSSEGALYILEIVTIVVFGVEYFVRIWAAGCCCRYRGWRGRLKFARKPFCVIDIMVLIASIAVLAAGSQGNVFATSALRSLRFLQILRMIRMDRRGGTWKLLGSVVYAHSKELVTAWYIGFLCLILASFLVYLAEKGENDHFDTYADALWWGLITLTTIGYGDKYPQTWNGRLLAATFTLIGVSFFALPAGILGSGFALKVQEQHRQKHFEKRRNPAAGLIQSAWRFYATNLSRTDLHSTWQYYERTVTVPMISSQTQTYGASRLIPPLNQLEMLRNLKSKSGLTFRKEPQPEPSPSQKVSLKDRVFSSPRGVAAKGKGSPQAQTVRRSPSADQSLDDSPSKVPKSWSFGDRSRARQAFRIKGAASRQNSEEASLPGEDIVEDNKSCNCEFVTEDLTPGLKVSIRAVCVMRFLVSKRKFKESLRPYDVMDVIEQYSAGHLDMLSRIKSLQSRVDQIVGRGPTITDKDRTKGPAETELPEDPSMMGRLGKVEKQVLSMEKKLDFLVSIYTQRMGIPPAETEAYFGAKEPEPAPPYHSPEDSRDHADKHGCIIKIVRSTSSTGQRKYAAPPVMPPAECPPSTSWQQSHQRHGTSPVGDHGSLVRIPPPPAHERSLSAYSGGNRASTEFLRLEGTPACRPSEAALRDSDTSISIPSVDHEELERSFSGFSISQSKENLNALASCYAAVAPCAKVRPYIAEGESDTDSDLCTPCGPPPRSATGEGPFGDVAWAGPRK
KCNQ2 block – rat KCNQ2 potassium channel inhibitors, primary screen, cell-based, CHO-K1, FluxOR thallium flux, B-score; B-score at 10 µM; Potassium voltage-gated channel subfamily KQT member 2 (Rattus norvegicus), O88943; actives 1.1% (n = 310,000); AID 2156, 2009; 20 min; active compounds read low;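 active = fluorescence ratio B-score at most minus 3 library SDs, with starting brightness B-score within 2 library SDs, cut at about -5.5 in these data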
Numbers stand for hits.

CN(CC(=O)NCCc1ccccc1)Cc1ccco1 was read as KCNQ2 enhance inactive and KCNQ2 block inactive.
O=C(CCNC(=O)c1ccc(Br)cc1)Nc1ncccc1O was read as KCNQ2 enhance inactive and KCNQ2 block inactive.
Screening O=P(c1ccccc1)(c1ccccc1)c1cc(S(=O)(=O)O)ccc1O returned KCNQ2 enhance inactive and KCNQ2 block inactive.
`CCOc1ccccc1NC(=O)c1cc(-c2cc(OC)c(OC)c(OC)c2)nc2ccccc12` gave KCNQ2 enhance inactive and KCNQ2 block -6.11.
N#CCCN(C(=O)COC(=O)c1cc(S(=O)(=O)N2CCOCC2)ccc1Cl)c1ccc(F)cc1 was read as KCNQ2 enhance inactive and KCNQ2 block inactive.
For O=c1[nH]c(COc2ccccc2)nc2ccccc12 the results were KCNQ2 block inactive.
O=C(NCC(c1ccco1)N1CCc2ccccc2C1)c1ccccc1Br (stereo not given) was read as KCNQ2 block inactive.
`CCOC(=O)c1cc(CC)sc1NC(=O)c1ccc([N+](=O)[O-])c(N2CCOCC2)c1` gave KCNQ2 enhance inactive and KCNQ2 block inactive.
Screening CCn1ncc(Br)c1C(=O)Nc1c(C)nn(Cc2c(F)c(F)c(F)c(F)c2F)c1C returned KCNQ2 block inactive.
CCCc1c(-c2ccc(O)cc2)nn(-c2ccc(O)cc2)c1-c1ccc(O)cc1 was read as KCNQ2 enhance inactive and KCNQ2 block -6.6.
Screening Cc1ccc(NS(=O)(=O)c2ccccc2Cl)c2c1CC(C)(C)O2 returned KCNQ2 enhance inactive and KCNQ2 block -6.
Screening Cn1c(SCC(=O)OCc2ccccc2)nnc1-c1ccco1 returned KCNQ2 block inactive.
For CC(CCc1ccccc1)NC(=S)NC1CCCCC1 (stereo not given) the results were KCNQ2 block inactive.
Screening CC12CCC(c3c(C(=O)Nc4nccs4)nn(-c4ccccc4)c31)C2(C)C (stereo not given) returned KCNQ2 enhance inactive and KCNQ2 block -8.3.
For CC(Nc1c[nH]c(=O)[nH]c1=O)c1ccccc1 (stereo not given) the results were KCNQ2 enhance inactive and KCNQ2 block inactive.
CCOC(=O)CSc1nc2ccccc2c(=O)n1C1CCCC1 was read as KCNQ2 enhance inactive and KCNQ2 block -5.8.
`O=C(NC(Cc1ccccc1)C(=O)NCCc1ccccn1)c1ccccc1` (stereo not given) gave KCNQ2 enhance inactive and KCNQ2 block inactive.
`CC1CCN(c2nnc(-c3ccccc3)c3ccccc23)CC1` gave KCNQ2 enhance inactive and KCNQ2 block -5.8.
Cc1cc(C)nc(N/N=C/c2ccccc2Cl)n1 was read as KCNQ2 enhance inactive and KCNQ2 block inactive.
`Cc1cccc(-c2nc(S(=O)(=O)c3ccc(F)cc3)c(NCCCN3CCOCC3)o2)c1` gave KCNQ2 enhance inactive and KCNQ2 block inactive.
For CC(NC(=O)Nc1ccc(Cl)cc1)c1ccccc1 (stereo not given) the results were KCNQ2 block inactive.
Screening CCOc1ccc(-c2nc(CSCC(=O)NC3CC3)c(C)o2)cc1 returned KCNQ2 enhance inactive and KCNQ2 block inactive.
For Cc1ccc2oc(C(=O)N3CCN(c4cccc(C)n4)CC3)c(C)c2c1 the results were KCNQ2 enhance inactive and KCNQ2 block -8.1.
For Fc1ccc(Br)cc1C1C=C(c2ccc(Br)s2)Nc2ncnn21 (stereo not given) the results were KCNQ2 block inactive.
For O=C(NCc1ccccc1Cl)c1ccccc1CCc1ccccc1 the results were KCNQ2 enhance inactive and KCNQ2 block -5.56.
`CCN=C(NCC)SC1CC(=O)N(c2cccc(OC)c2)C1=O` (stereo not given) gave KCNQ2 enhance inactive and KCNQ2 block -5.8.
For Cc1ccc(NC(=O)NNC(=O)COc2ccc(Cl)cc2)cc1 the results were KCNQ2 enhance inactive and KCNQ2 block inactive.
For CCN(CC(=O)NCc1cccs1)C(=O)c1cccc(S(=O)(=O)NC)c1 the results were KCNQ2 block inactive.
For CC(C)OC(=O)C(C)(C)Oc1ccc(C(=O)c2ccc(Cl)cc2)cc1 the results were KCNQ2 enhance inactive and KCNQ2 block -8.13.
Screening CCC1(c2ccccc2)NC(=O)N(CC(=O)Nc2cc(S(=O)(=O)N3CCCCC3)ccc2OC(C)C)C1=O (stereo not given) returned KCNQ2 block inactive.
`N#CC(C(=O)NC1CC1)c1nc2ccccc2nc1N1CCCC1` (stereo not given) gave KCNQ2 block inactive.
CCCCc1nc2cc(C(=O)NCCc3c(C)n[nH]c3C)ccc2o1 was read as KCNQ2 enhance inactive and KCNQ2 block inactive.
For Nc1c(-c2ccccc2)c(CSc2nc3ccccc3[nH]2)nn1-c1cccc(Cl)c1 the results were KCNQ2 enhance inactive and KCNQ2 block -5.6.
Screening CCN(CC(=O)Nc1ccccc1C(F)(F)F)C(=O)c1oc2ccc(OC)cc2c1C returned KCNQ2 enhance inactive and KCNQ2 block -6.
Screening Nc1nc2c(Cl)ccc(Cl)c2s1 returned KCNQ2 enhance 6.02 and KCNQ2 block inactive.

Assay outcomes as filed in PubChem BioAssay.
